{"source": "the supplement of paper PMC6555819"}
{"system": "PPARg:RXRa 90nM:30nM, anti-RXR (NR concentration 90 nM, RXRa partner concentration 30 nM)", "test": "PBM binding z-score (relative to random genomic background probes); higher = stronger binding; sequences stand for … in GC…GCGATTGACAGCGTAGAATGAAGG", "in_short": "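Scanned fluorescence from custom Agilent 4×180K protein-binding microarrays was regression-normalized. Binding z-scores use random background probes as reference. Ligand-free nuclear receptor dimers were incubated on the arrays for 1 h and detected with antibodies against each partner (one per run).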"}
{"sequence": "ATCGAAAGGTCGACGAGGTGAATATACACCGTTT", "PBM binding z-score": 2.47}
{"sequence": "CGTCCTAGGTCAAGGTCAGTGAAAGAGACTCGAA", "PBM binding z-score": 3.5}
{"sequence": "CTCGAAAGGTCGTGCTCAGGTGAGCATACCAAAC", "PBM binding z-score": 2.96}
{"sequence": "ATCGAAAGGTCGAAGGTGAGTATACCCACCCGAA", "PBM binding z-score": 4.33}
{"sequence": "CCGGCTGGGGCAGAAAGGTTACCATACCATCCGG", "PBM binding z-score": 1.06}
{"sequence": "AGAATGAGGTTATTAAGACCAGGGAATTGCGGTC", "PBM binding z-score": 1.05}
{"sequence": "ATCGAACGGTCGAAGGTGAGTATACCCACCCGAA", "PBM binding z-score": 0.698}
{"sequence": "CATACAGGGTCAGCTAGGCAAGAGTAGGGACGGC", "PBM binding z-score": 1.77}
{"sequence": "AGAATGAGGTTAAGATCAGGGAAACAGAATACAT", "PBM binding z-score": 1.75}
{"sequence": "ACAGACAGGTGAGGGAAGGTAACTCAGCTGGACG", "PBM binding z-score": -0.182}
{"sequence": "GCTAGTTGGTCAGTAGAAGGTCACACACCGGTCG", "PBM binding z-score": 1.54}
{"sequence": "CCAGACAGGTGAGAAGGCAACTCAGCCTCGATTA", "PBM binding z-score": 0.329}
{"sequence": "ATCTCTAGGTAAAGTTCCGTGAAAGATCGATAGA", "PBM binding z-score": 0.543}
{"sequence": "TCTAGTTGGTCACGGAGGTCACGCACGACGGGTA", "PBM binding z-score": 4.38}
{"sequence": "TTACCATGGTGAAAGGTCGTTGATGCACGCCTTG", "PBM binding z-score": 8.01}
{"sequence": "CGAACTAGGTCATTGACAGGACATTGAATAGTAA", "PBM binding z-score": 5.95}
{"sequence": "GGAACGAGGGCAAGTAGATAGCAGAGTTTGATGG", "PBM binding z-score": 0.493}
{"sequence": "AGAACGAGGGCACGCTGAGTTGATCGCAGAGTAG", "PBM binding z-score": 0.789}
{"sequence": "CATCCAGGGTCAGCTAGGCCAGAGTAGGGACGGC", "PBM binding z-score": 1.89}
{"sequence": "CCGAGTAGGTTATGGGGAATTCAGGCAACGGTGA", "PBM binding z-score": 1.48}
{"sequence": "ACTCGGAGGACAAAGGTCGGAGCTACGCCAGTGA", "PBM binding z-score": 5.62}
{"sequence": "GGAACGAGGGCAAAGTTGACAGCATCTGTCGACG", "PBM binding z-score": 8.34}
{"sequence": "TCTTGTTGATCAAGCAGGTTAAGAAAGCCTGAGT", "PBM binding z-score": 1.96}
{"sequence": "CCGAGTAGGTTATGGGGCCTTCAGGCAACGGTGA", "PBM binding z-score": 1.58}
{"sequence": "TCTCGGAGGACGCGAAAGGTCAGAGCTCGACATC", "PBM binding z-score": 3.21}
{"sequence": "TAGCCTAGGTCAGATTGGGCCAGTATACGCTATA", "PBM binding z-score": -0.114}
{"sequence": "GATATTAGTTGAAAGGGCAACCGAATGATTCTCG", "PBM binding z-score": 4.54}
{"sequence": "GGAACGAGGGCAAGCTGATAGCAGAGTTTGATGG", "PBM binding z-score": 0.3}
{"sequence": "CCGACTGGGGCACGGTTACCATAACGCACAGCCA", "PBM binding z-score": 0.391}
{"sequence": "GCAGACAGGTGGAACGCAGGTAACTCAGGGTGGC", "PBM binding z-score": -1.06}
{"sequence": "AGAATGAGGCTATACGTAGATCAGGGAAGAAAGT", "PBM binding z-score": 0.251}
{"sequence": "CCAGACAGGTGAGAAGGTACCTCAGCCTCGATTA", "PBM binding z-score": -0.0819}
{"sequence": "GCTAGCAGGCCATTTGCGTCACTCAATGACGGGC", "PBM binding z-score": -0.185}
{"sequence": "ATCGAAAGTTCGACGAGGTGAGTATACACCGTTT", "PBM binding z-score": 0.117}
{"sequence": "CCTCAGAGGACAACAGGAGGTCAGAGCTGCCAGA", "PBM binding z-score": -0.163}
{"sequence": "CGTCAAAGTTCAACTAAGGTAACGTACAGCACGC", "PBM binding z-score": 4.59}
{"sequence": "GAAACAGGGTCAAGGCCAGAGTACGCGTATTGAT", "PBM binding z-score": 5.15}
{"sequence": "GCTTGTAGATCAAGGTTAAGAACGACTAAGCTAA", "PBM binding z-score": 1.44}
{"sequence": "TCTTGTAGATCAAAGGTTAAGAATGCCGAAGCCT", "PBM binding z-score": 8.37}
{"sequence": "GCTTGTAGTTCAAGGTTAAGAAAGACTAAGCTAA", "PBM binding z-score": 1.18}
